Source: PubChem
Pf growth 96h: P. falciparum growth inhibition at 96 hours. P. falciparum luciferase reporter growth, 96 h. Potency, µM (doses to about 28.7 µM), most hits filed as inhibitors. 6.9% of 320,000 active. AID 504834
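Delayed-death screen, second-generation endpoint: infected erythrocytes, 2% hematocrit, 0.05% parasitemia final; 96 hours at 37 C, 5% CO2; luciferase detection reagent; luminescence decrease equals reduced growth.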
HCV inhibitor: HCV inhibition | Huh7.5.1 HCVcc-Cre infection, luciferase reporter, 44 h | 3.4% of 340,000 active | Potency, µM (titrated, usually from 41.8 µM), most hits filed as inhibitors | AID 651820
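Infectious HCVcc-Cre (~0.5 moi) was added to cells just after compound, with cells seeded 4 h earlier at 1,000 per well. Luciferase activity after 44 h culture reported infection; substrate was incubated 15 min at room temperature before reading.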
VACV mCherry inh: vaccinia inhibition (mCherry reporter); Vaccinia virus mCherry reporter infection, fluorescence; Potency, µM (titrated, usually from 36.5 µM), usual class: inhibitors; 0.63% of 310,000 active; AID 720579; calls by dose curve; tested in A549 cells; further: nearly all actives have a fitted effect of over 35% in size
Pf growth 48h: inhibits P. falciparum growth in the first generation, 48 h. AID 504832. 5.9% of 310,000 active. P. falciparum luciferase growth in erythrocytes, 48 h. Potency, µM (doses to about 28.7 µM), actives largely listed as inhibitors
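Here the parasites carry a stable luciferase gene and grow inside erythrocytes in Albumax-based RPMI medium with compound for one erythrocytic cycle. Activity is scored as loss of luminescent signal.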
NS1 function inh: inhibitors of influenza NS1 protein function. Potency, µM (series often up to 46.1 µM). AID 2326. 0.4% of 270,000 active; calls by dose curve; further: actives are rising curves; nearly all actives have a fitted effect of over 50% in size
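Compounds were scored for reversing the slow growth caused by influenza A NS1 in S. cerevisiae, measured by optical density at 600 nm. Assay medium contained 2% galactose at pH 6.0; NS1-free yeast of the same strain were the positive control.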
Vaccinia Venus: vaccinia inhibition (Venus reporter); Vaccinia virus Venus reporter expression, fluorescence; Potency, µM (highest dose often 36.5 µM), actives largely listed as inhibitors; 0.46% of 330,000 active; calls by dose curve; tested in A549 cells; further: nearly all actives have a fitted effect of over 30% in size
Numbers stand for hits; - = inactive; ? = inconclusive; . = no result shown; [ ] = dose if it differs, or a comment. Most compounds without a hit are left out; they make up all but 11% or so of the library. Unless noted, the call rests on the fitted dose curve; in most records, active means well fitted inhibition curve with a large enough effect; inconclusive means small, poorly fitted or top-dose-only effect, or another doubt; inactive means no such curve, though single readings can be large or run the other way.

SMILES	Pf growth 96h	HCV inhibitor	VACV mCherry inh	Pf growth 48h	NS1 function inh	Vaccinia Venus
Cc1onc(-c2c(F)cccc2Cl)c1C(=O)ONC(=O)c1ccccc1	-	-	-	-	-	-
CNCc1nc2ccccc2[nH]1	?	-	.	-	-	.
Cc1cccc(OCCCn2c(=O)sc3ccccc32)c1	-	-	-	-	-	-
CC(C)(C)c1cc(C(=O)Nc2ccc(F)cc2)n(Cc2ccc(F)cc2)n1	12µM	11µM	.	10µM	-	.
O=C(NNS(=O)(=O)c1ccccc1)c1sccc1-n1cccc1	-	-	.	-	-	.
COc1ccccc1N1CCN(C2CCN(S(=O)(=O)c3ccc4ccccc4c3)CC2)CC1	?	14.1µM	.	13.1µM	-	.
COc1ccc(-c2oc(=O)c3cc(OC)c(OC)cc3c2C#CCCO)cc1	.	3.16µM	-	.	.	-
CCOC(=O)c1cc(S(=O)(=O)N2CCN(c3cccc(C)c3)C(C)C2)[nH]n1 (configuration not stated)	.	.	-	.	.	-
COc1cc2c(cc1OC)C(COc1ccc3c(C)cc(=O)oc3c1)N(C(=O)C(C)C)CC2 (configuration not stated)	.	.	-	.	.	-
Cn1ccc2c(-c3cccc(C=O)c3F)cc3c(c21)C1CCC3C1 (configuration not stated)	.	.	-	.	.	-
Cc1ccc(NS(=O)(=O)c2cc([N+](=O)[O-])ccc2NNC(=S)Nc2cc(C)ccc2C)c(C)c1	9.3µM	11µM	-	15µM	13µM	-
COc1ccc(-n2ccnc2SCC(=O)NO)cc1	?	-	-	1.31µM	.	-
CC(C)C1(C)C(=O)N=C2c3ccccc3C(=O)N21 (configuration not stated)	12µM	-	-	-	-	-
CC1CN(/C(=N\S(=O)(=O)c2ccccc2)c2ccccc2)CC(C)O1 (configuration not stated)	-	-	.	-	-	.
COc1ccccc1-c1cc(C(=O)N/N=C/c2ccoc2)c2ccccc2n1	-	-	-	9.3µM	?	-
COc1ccc(-c2csc(NC3CCCCC3)n2)c(OC)c1	?	?	?	9.28µM	-	-
CCCCCCCCCCOC(=O)Cn1c(COc2ccc(Cl)cc2)[n+](C)c2ccccc21	?	?	?	?	-	10µM
Cc1ccc(NS(=O)(=O)c2ccc3c(c2)NC(=O)CCS3)c(Br)c1	?	?	-	6.57µM	-	-
C=CCNc1nc(N2CCCC2)nc2ccccc12	.	15.8µM	.	5.22µM	-	-
CC(C)OC(=O)CSc1nnc(-c2cnccn2)n1C	10µM	-	.	-	-	-
COc1ccccc1CCNC(=O)/C(=C/c1cccnc1)NC(=O)c1ccccc1	10µM	-	.	-	-	.
C#CCOCCOCCOCCNc1nc(N2CCN(C(=O)[C@H]([C@@H](C)CC)n3cc([C@@H](N)Cc4ccc(O)cc4)nn3)CC2)nc(N2CCN(C(=O)[C@H](Cc3ccc(O)cc3)n3cc([C@@H](N)C(C)CC)nn3)CC2)n1 (some centres not stated)	?	-	-	?	-	-
CC(=O)NCCNC(=O)c1ccc(-n2c(C)ccc2C)cc1	?	-	-	-	.	-
CCN1CCCC1CNC(=O)C(=O)Nc1ccccc1 (configuration not stated)	?	-	-	-	.	-
CCCCCN(C(=O)CCC(=O)OCC(=O)Nc1cccc(CC)c1)c1c(N)n(CCCC)c(=O)[nH]c1=O	-	-	-	-	.	-
SMILES	Pf growth 96h	HCV inhibitor	VACV mCherry inh	Pf growth 48h	NS1 function inh	Vaccinia Venus
O=C(NCCc1ccccc1)C1CC(=O)N(CCc2ccccc2)C1 (configuration not stated)	?	-	.	-	-	.
CCOc1ccccc1C(=O)Nc1nncs1	-	?	?	-	-	-
Cc1ccc(Cl)cc1N1CCN(C(=O)C2CCN(S(=O)(=O)c3cnc[nH]3)CC2)CC1	2.6µM	-	-	-	-	-
CCCOc1ccc2c(CC)cc(=O)oc2c1C	-	?	-	-	-	-
NS(=O)(=O)c1ccc(NC(=O)COC(=O)COc2ccc(Br)cc2)cc1	-	-	.	-	-	.
COc1ccccc1NS(=O)(=O)c1cc(NC(=O)c2cccs2)ccc1N1CCCC1	?	?	-	?	-	-
Cc1ccc(S(=O)(=O)NC(CC(C)C)C(=O)Nc2ccncc2)cc1 (configuration not stated)	5.9µM	-	-	5.2µM	.	-
Cc1ccc(NC(=S)NC2CC3CCC(C2)N3Cc2ccco2)cc1C (configuration not stated)	12µM	-	-	?	-	-
CN(C)c1ncnc2sc(-c3ccccc3)cc12	-	11µM	-	-	-	-
Cc1ccc(N(C)S(=O)(=O)c2cc(-c3cnc(C4CC4)o3)ccc2C)cc1	-	3.16µM	-	?	-	-
CC(/C=N\N1CCN(Cc2ccc(C)cc2)CC1)=C\c1ccccc1	?	?	-	-	-	-
Cc1cc(C)cc(N2CCCn3c2nc2c3c(=O)n(CC(=O)OCc3ccccc3)c(=O)n2C)c1	-	?	.	?	-	.
Cc1ccc2c(c1)c1c(n2C)C(=O)CCC1	-	4µM	-	-	-	-
N=C(N)Sc1nc(N2CCCCC2)nc(N2CCCCC2)n1	-	-	-	-	-	-
COc1cc(/C=C(/C#N)c2ccc(C)cc2)ccc1Oc1ccc([N+](=O)[O-])cn1	-	10µM	-	?	-	-
CS(=O)(=O)c1ncc(Cl)c(C(=O)N(Cc2ccc(Cl)cc2)Cc2ccco2)n1	.	.	?	.	.	16µM
CSc1nc2nc3c(cc2c(=O)n1-c1cccc(C)c1)COC(C)(C)C3	-	-	-	-	-	-
Cc1sc2nc(CN3CCCCC3)nc(Nc3ccc4c(c3)OCCO4)c2c1C	?	-	-	9.3µM	-	-
C=CCN1CCN(c2ccncc2S(=O)(=O)N2CCCCC2)CC1	-	-	-	-	?	-
CCOC(=O)Cn1c(=O)oc2cc(S(=O)(=O)NCc3ccccn3)ccc21	12µM	-	-	.	-	-
CCN1C(=O)[C@H]2[C@@H](c3ccc(-c4ccc(OC)cc4)c(OC)c3)N[C@@](Cc3ccccc3)(C(=O)OC)[C@H]2C1=O	.	?	?	.	.	-
O=C1CCC(/C=C/c2ccccc2)=NN1Cc1ccc(Cl)c(Cl)c1	.	-	-	-	-	-
COc1ccc(-c2cnnc(N/N=C/c3ccc(O)cc3)n2)cc1	-	-	-	-	.	-
Cc1ccc(CSc2nc3sc(C)c(C)c3c(=O)n2Cc2ccco2)cc1	?	-	.	?	-	.
COc1ccc(Nc2nc(N3CCCC3)nc3ccccc23)c(OC)c1	.	3.16µM	?	6.57µM	-	11.2µM
COC1=C(C)C(=O)c2c(c(COC(N)=O)c3n2C[C@@H]2[C@@H]3N2C)C1=O (some centres not stated)	.	.	-	.	-	11µM
CCOc1ccccc1N1CCN(C(=O)c2ccc(Cl)c(S(=O)(=O)N3CCCCC3)c2)CC1	5.2µM	10µM	-	12µM	.	-
Cc1ccccc1C(=O)NC1CCCN(Cc2ccccc2F)C1 (configuration not stated)	-	-	.	-	-	.
COC(=O)c1sccc1NC(=O)Nc1cccc(C)c1C	4.1µM	-	-	-	-	-
CCc1cccc(CC)c1NC(=O)COn1nnc2ccc(C(F)(F)F)cc21	-	-	-	-	-	-
